For 54 compounds, inhibition results are on record in ChEMBL document CHEMBL5606458, “ASAP - ZIKV NS2B-NS3 protease fluorescence single point” (2024).

This assay deals with Nonstructural protein 3 (Zika virus) (UniProt A0A024AXB9).
Where [1] appears, read: PRVABC59, Concentration 15.0 uM, Number of replicates 1.0.
Setting [2] is: PRVABC59, Concentration 50.0 uM, Number of replicates 1.0.

The whole screen tested about 2,700 compounds, of which about 160 (5.9%) showed an effect of 50% or more. This excerpt belongs to a sample that is enriched for strong results.

Broadly, the inhibition is the change of the read-out against control, counted positive when it falls.

Nonstructural protein 3 (Zika virus), sequence (A0A024AXB9 as listed by the source): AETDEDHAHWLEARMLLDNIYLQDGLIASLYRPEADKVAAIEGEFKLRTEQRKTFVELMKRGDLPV

Consider `O=C(NCCCSc1ccccc1)c1cc(Cl)ccc1NS(=O)(=O)c1ccc(Oc2ccccc2Cl)cc1`, for which, under setting [1], the inhibition was 21.8%.
On to `N#C[C@@H](NC(=O)c1cc(Cl)ccc1NS(=O)(=O)c1ccc(Oc2ccccc2Cl)cc1)c1ccc(F)cc1`, for which the inhibition under setting [1] worked out at 28.7%.
Turning to `Cc1cc(CO)c2cccc(CC(=O)N(c3ncccn3)S(=O)(=O)c3ccc(N)cc3)c2n1`, the inhibition by setting is: (PRVABC59, Concentration 49.95 uM, Number of replicates 2.0, Standard deviation 0.08143445481880901 %) 93.4%; (PRVABC59, Concentration 99.9 uM, Number of replicates 2.0, Standard deviation 0.09670172922339526 %) 93.5%.
Turning to `Cc1cc(CO)c2cccc(Cc3ccccc3C(=O)N(c3ncccn3)S(=O)(=O)c3ccc(N)cc3)c2n1`, the inhibition (PRVABC59, Concentration 49.95 uM, Number of replicates 2.0, Standard deviation 0.5295893128804832 %) was determined as 2.68% and the inhibition (PRVABC59, Concentration 99.9 uM, Number of replicates 2.0, Standard deviation 0.15206043463069627 %) amounted to 8.61%.
For the compound `Cc1cc(CO)c2cccc(Cc3cccc(C(=O)N(c4ncccn4)S(=O)(=O)c4ccc(N)cc4)c3)c2n1`, the inhibition (PRVABC59, Concentration 49.95 uM, Number of replicates 2.0, Standard deviation 0.9333358068338657 %) worked out at 1.86% and the inhibition (PRVABC59, Concentration 99.9 uM, Number of replicates 2.0, Standard deviation 0.5295896500552713 %) was 17.8%.
As for `c1ccn2c(CNCC3CCOCC3)nnc2c1`, the inhibition was -1.69% (PRVABC59, Concentration 49.5 uM, Number of replicates 2.0, Standard deviation 1.8796463523944162 %); -2.09% (PRVABC59, Concentration 99.01 uM, Number of replicates 2.0, Standard deviation 2.0631141970669455 %); -4.01% (PRVABC59, Concentration 198.0 uM, Number of replicates 2.0, Standard deviation 1.9030296768293513 %).
Turning to `Cc1cc(Br)ccc1CNC(=O)c1cc(Cl)ccc1NS(=O)(=O)c1ccc(Oc2ccccc2Cl)cc1`, under setting [1], the inhibition is 27.2%.
Same read-out and setting: the same measure for `O=C(Nc1ccc(OC(F)F)cc1)c1cc(Cl)ccc1NS(=O)(=O)c1ccc(Oc2ccccc2Cl)cc1`: 57.7%; for `O=C(NCCc1nc(-c2ccc(Cl)cc2)no1)c1cc(Cl)ccc1NS(=O)(=O)c1ccc(Oc2ccccc2Cl)cc1`: 20.2%; for `O=C(NCc1ccc(-c2ccccn2)cc1)c1cc(Cl)ccc1NS(=O)(=O)c1ccc(Oc2ccccc2Cl)cc1`: 31.7%.
Same read-out and setting: the same measure for `O=C(Nc1ccccc1Sc1ccccc1)c1cc(Cl)ccc1NS(=O)(=O)c1ccc(Oc2ccccc2Cl)cc1`: 25.8%; for `COc1cc(NC(=O)c2cc(Cl)ccc2NS(=O)(=O)c2ccc(Oc3ccccc3Cl)cc2)c(Cl)cc1Cl`: 35%; for `COc1c(Cl)cccc1NC(=O)c1cc(Cl)ccc1NS(=O)(=O)c1ccc(Oc2ccccc2Cl)cc1`: 38.1%.
Same read-out and setting: next, `CNC(=O)c1ccccc1NC(=O)c1cc(Cl)ccc1NS(=O)(=O)c1ccc(Oc2ccccc2Cl)cc1`: 12.1%.
For `O=C(Nc1ccccc1Cc1ccccc1)c1cc(Cl)ccc1NS(=O)(=O)c1ccc(Oc2ccccc2Cl)cc1`, the inhibition under setting [1] turned out to be 55.2%.
Still for that read-out and setting: next, `COc1ccc(NC(C)=O)cc1NC(=O)c1cc(Cl)ccc1NS(=O)(=O)c1ccc(Oc2ccccc2Cl)cc1`: 55%.
Same read-out and setting: next, `O=C(NCc1nc(-c2ccccn2)no1)c1cc(Cl)ccc1NS(=O)(=O)c1ccc(Oc2ccccc2Cl)cc1`: 54%; `O=C(Nc1ccc(C(F)(F)F)cc1)c1cc(Cl)ccc1NS(=O)(=O)c1ccc(Oc2ccccc2Cl)cc1`: 26.8%; `O=C(Nc1ccc(SC(F)(F)F)cc1)c1cc(Cl)ccc1NS(=O)(=O)c1ccc(Oc2ccccc2Cl)cc1`: 45.3%.
Regarding `CN1C(=O)c2ccc(NC(=O)C3CCN(c4ccc(C=O)cc4)CC3)cc2C1=O`, the inhibition under setting [2] worked out at 28.5%.
On to `c1ccc2[nH]c(CC3CCN(c4ncnc5[nH]ccc45)CC3)nc2c1`, for which the inhibition is, setting by setting: (PRVABC59, Concentration 49.5 uM, Number of replicates 2.0, Standard deviation 0.8729323765409018 %) -3.7%; (PRVABC59, Concentration 99.01 uM, Number of replicates 2.0, Standard deviation 2.6991147561762485 %) 1.52%; (PRVABC59, Concentration 198.0 uM, Number of replicates 2.0, Standard deviation 4.214592802372255 %) 7.18%.
For the compound `CC(CNC(=O)c1cc(Cl)ccc1NS(=O)(=O)c1ccc(Oc2ccccc2Cl)cc1)(c1ccccc1)c1ccccc1`, under setting [1], the inhibition stood at 31.7%.
Still for that read-out and setting: the same measure for `COc1cccc(CCNC(=O)c2cc(Cl)ccc2NS(=O)(=O)c2ccc(Oc3ccccc3Cl)cc2)c1`: 27.6%; for `O=C(c1cc(Cl)ccc1NS(=O)(=O)c1ccc(Oc2ccccc2Cl)cc1)N1CCN(c2ccccc2O)CC1`: -1.02%.
For the compound `C[C@@H](c1ccccc1)N(Cc1ccncc1)C(=O)C1CCN(c2ccc(C=O)cc2)CC1`, the inhibition under setting [2] was 21.5%.
For the compound `O=C(Nc1cc(Cl)c(F)cc1F)c1cc(Cl)ccc1NS(=O)(=O)c1ccc(Oc2ccccc2Cl)cc1`, the inhibition under setting [1] was 26.5%.
On the same count and under the same terms, next, `O=C(Nc1ccc2scnc2c1)c1cc(Cl)ccc1NS(=O)(=O)c1ccc(Oc2ccccc2Cl)cc1`: 71.2%; `C[C@H](NC(=O)c1cc(Cl)ccc1NS(=O)(=O)c1ccc(Oc2ccccc2Cl)cc1)c1ccc(N2CCOCC2)cc1`: 18.7%; `O=C(Nc1cccc(N2CCOCC2)c1)c1cc(Cl)ccc1NS(=O)(=O)c1ccc(Oc2ccccc2Cl)cc1`: 66.3%.
On the same count and under the same terms, next, `O=C(Nc1ccc(N2CCOCC2=O)cc1)c1cc(Cl)ccc1NS(=O)(=O)c1ccc(Oc2ccccc2Cl)cc1`: 48.5%.
For `O=C(Nc1ccc(Br)nc1)c1cc(Cl)ccc1NS(=O)(=O)c1ccc(Oc2ccccc2Cl)cc1`, the inhibition under setting [1] was 35.2%.
For `O=C(c1cc(Cl)ccc1NS(=O)(=O)c1ccc(Oc2ccccc2Cl)cc1)N1CCN(CCc2ccncc2)CC1`, the inhibition under setting [1] came out at 6.55%.
Turning to `O=C(c1cc(Cl)ccc1NS(=O)(=O)c1ccc(Oc2ccccc2Cl)cc1)N1CCN(CCc2ccccc2)CC1`, under setting [1], the inhibition came out at 53.5%.
Same read-out and setting: next, `O=C(Nc1ccc(Cl)c(Cl)c1)c1cc(Cl)ccc1NS(=O)(=O)c1ccc(Oc2ccccc2Cl)cc1`: 37.7%; `Cc1cc(I)ccc1NC(=O)c1cc(Cl)ccc1NS(=O)(=O)c1ccc(Oc2ccccc2Cl)cc1`: 20.7%.
The same measure, in the same setting: the same measure for `O=C(c1cc(Cl)ccc1NS(=O)(=O)c1ccc(Oc2ccccc2Cl)cc1)N1CCCN(CCCc2ccccc2)CC1`: 11.4%; for `O=C(Nc1ccc(I)cc1F)c1cc(Cl)ccc1NS(=O)(=O)c1ccc(Oc2ccccc2Cl)cc1`: 67.5%; for `O=C(c1cc(Cl)ccc1NS(=O)(=O)c1ccc(Oc2ccccc2Cl)cc1)N1CCC(N2CCCC2=O)CC1`: -2.59%.
As to `Cn1ccc(CN2CC[C@H](c3c[nH]c4ccccc34)C2)cc1=O`, the inhibition (PRVABC59, Concentration 49.5 uM, Number of replicates 2.0, Standard deviation 0.9869168424646743 %) amounted to 2.74%; the inhibition (PRVABC59, Concentration 99.01 uM, Number of replicates 2.0, Standard deviation 1.3893738957347146 %) came out at 5.37%; the inhibition (PRVABC59, Concentration 198.0 uM, Number of replicates 2.0, Standard deviation 1.456023236095902 %) was 9.72%.
Consider `O=C(c1cc(Cl)ccc1NS(=O)(=O)c1ccc(Oc2ccccc2Cl)cc1)N1CCN(Cc2cc(F)ccc2F)CC1`, for which the inhibition under setting [1] is 17.7%.
Same read-out and setting: the same measure for `COc1cc(CNC(=O)c2cc(Cl)ccc2NS(=O)(=O)c2ccc(Oc3ccccc3Cl)cc2)cc(OC)c1OC`: 19.3%.
In the case of `O=Cc1ccc(N2CCC(C(=O)Nc3cccc(Br)c3)CC2)cc1`, the inhibition under setting [2] was 23.9%.
For `O=C(Nc1cccnc1Br)c1cc(Cl)ccc1NS(=O)(=O)c1ccc(Oc2ccccc2Cl)cc1`, under setting [1], the inhibition came to 23%.
Still for that read-out and setting: the same measure for `O=C(Nc1ccc(-c2ccccc2)cc1)c1cc(Cl)ccc1NS(=O)(=O)c1ccc(Oc2ccccc2Cl)cc1`: 26.5%.
In the case of `O=C(Nc1cc(F)c(Br)c(F)c1)c1cc(Cl)ccc1NS(=O)(=O)c1ccc(Oc2ccccc2Cl)cc1`, the inhibition under setting [1] worked out at 23.4%.
The same measure, in the same setting: next, `O=C(NCc1ccc(-c2cccs2)cc1)c1cc(Cl)ccc1NS(=O)(=O)c1ccc(Oc2ccccc2Cl)cc1`: 28.5%.
For `O=C(Nc1ccccc1I)c1cc(Cl)ccc1NS(=O)(=O)c1ccc(Oc2ccccc2Cl)cc1`, the inhibition under setting [1] was 26.7%.
Take `O=C(Nc1ccccc1Oc1ccccc1)c1cc(Cl)ccc1NS(=O)(=O)c1ccc(Oc2ccccc2Cl)cc1`: the inhibition under setting [1] was found to be 54.2%.
On the same count and under the same terms, next, `O=C(NCc1noc(-c2ccco2)n1)c1cc(Cl)ccc1NS(=O)(=O)c1ccc(Oc2ccccc2Cl)cc1`: 48.1%; `O=C(Nc1ccc(-c2ccccn2)cc1)c1cc(Cl)ccc1NS(=O)(=O)c1ccc(Oc2ccccc2Cl)cc1`: 58.7%; `O=C(Nc1cc(Cl)c(O)c(Cl)c1)c1cc(Cl)ccc1NS(=O)(=O)c1ccc(Oc2ccccc2Cl)cc1`: 84.9%.
Turning to `O=C(Nc1ccccc1-c1ccccc1)c1cc(Cl)ccc1NS(=O)(=O)c1ccc(Oc2ccccc2Cl)cc1`, the inhibition under setting [1] was 36.2%.
Still for that read-out and setting: the same measure for `O=C(NCc1noc(-c2cccs2)n1)c1cc(Cl)ccc1NS(=O)(=O)c1ccc(Oc2ccccc2Cl)cc1`: 51.9%; for `O=C(Nc1cc(Cl)c(F)c(Cl)c1)c1cc(Cl)ccc1NS(=O)(=O)c1ccc(Oc2ccccc2Cl)cc1`: 24.3%.
